# An excerpt weighted towards active compounds, which were near 9.5% of everything screened.
# NS1 function inh = qHTS Assay for Inhibitors of Influenza NS1 Protein Function | actives 0.4% (n = 270,000) | Potency, µM (series often up to 46.1 µM), for inactives: at the top dose activity, positive = more growth; calls by dose curve; note: actives are rising curves; nearly all actives have a fitted effect of over 50% in size
#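 A cell-based growth assay was used: compounds that relieve NS1-induced slow growth of budding yeast raise OD600. Assay medium was yeast nitrogen base with ammonium sulphate and -URA supplement, pH 6.0, with 2% galactose.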
# Pf growth 48h = Primary qHTS for delayed death inhibitors of the malarial parasite plastid, 48 hour incubation; Potency, µM (top dose mostly 28.7 µM), without a hit: at the top dose activity change, negative = inhibition, actives largely listed as inhibitors; AID 504832, 2011; P. falciparum luciferase growth in erythrocytes, 48 h; actives 5.9% (n = 310,000); note: % is set by controls: 0 for no effect and ±100 for the full control effect
#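 Cell-based growth assay: transgenic P. falciparum expressing firefly luciferase, cultured in red cells within RPMI 1640 containing 0.5% w/v Albumax, 24 mM bicarbonate and gentamycin. A drop in luciferase activity indicates inhibition.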
# Pf growth 96h = Primary qHTS for delayed death inhibitors of the malarial parasite plastid, 96 hour incubation; P. falciparum luciferase reporter growth, 96 h; Potency, µM (series often up to 28.7 µM), inactives show at the highest dose activity change, negative = inhibition, most hits filed as inhibitors; actives 6.9% (n = 320,000); AID 504834, 2011; note: % is set by controls: 0 for no effect and ±100 for the full control effect
#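 Luminescence readout: decreased luciferase signal marks inhibited growth of reporter-expressing P. falciparum in infected red cells (2% hematocrit, 0.05% parasitemia final), exposed to compound two generations (96 h, 37 C, 5% CO2).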
# SARS PLP yeast = qHTS of Yeast-based Assay for SARS-CoV PLP. AID 485353, 2010. Potency, µM (titrated, usually from 32.9 µM), inactives show top-dose activity, positive = growth rescue, actives largely listed as activators. S. cerevisiae expressing SARS-CoV PLpro, growth rescue. actives 0.19% (n = 330,000); calls by dose curve; note: 0% is about no effect; nearly all actives have a fitted effect of over 55% in size
# RE007 growth inh = qHTS Assay for Inhibitors of the HIV-1 protein Vpr; AID 651644, 2012; actives 0.21% (n = 360,000); Potency, µM (top dose mostly 92.2 µM), for the others: at the highest dose activity change, negative = less growth, hits mostly inhibitors; S. pombe RE007 Vpr strain, BacTiter-Glo ATP luminescence, 24 h; active = well fitted falling curve with a large enough effect; inconclusive = small, poorly fitted or top-dose-only effect; inactive = no such curve, though single readings can be large or run the other way; note: % is set by controls: 0 for no effect and ±100 for the full control effect; nearly all actives have a fitted effect of over 50% in size
#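 Fission yeast RE007 carrying one integrated HIV-1 vpr copy, seeded at OD 0.01 in PMG+AL medium with 23 nL pinned compound. Grown 24 h at 30 degrees; viability read by BacTiter-Glo luminescence after 5 min.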
# An asterisk follows results filed as active; ? = inconclusive; nt = not tested or not shown. Unless noted, calls come from the whole dose curve; as a rule, active = well fitted inhibition curve with a large enough effect; inconclusive = small, poorly fitted or top-dose-only effect, or another doubt; inactive = no such curve, though single readings can be large or run the other way. Potency is the fitted concentration of half-maximal effect.
SMILES,NS1 function inh,Pf growth 48h,Pf growth 96h,SARS PLP yeast,RE007 growth inh
CC(=O)Oc1ccc(C(=O)Nc2cccc(C(=O)c3ccc(C)c(C)c3)c2)cc1,20.0%,11.7µM*,76.7%,1.3%,-0.1%
CCCNC(=O)c1onc(CSc2ccc(Cl)cc2)c1C(=O)NC(C)C,nt,11.7µM*,4.65µM*,2.6%,13.2%
CCN1CCN(S(=O)(=O)c2ccc(Cl)c(C(=O)N(C)C(c3ccccc3)c3ccccc3)c2)CC1,nt,9.28µM*,13.1µM*,-1.3%,2.0%
C[C@H]1NS(=O)(=O)c2ccc(Br)cc2O[C@H]1c1ccccc1,nt,nt,nt,-6.0%,4.1%
Cc1[nH]c2ccccc2c1C(=O)COC(=O)c1ccc([N+](=O)[O-])s1,-79.1%,?,?,-5.7%,63.1µM*
O=C(Nc1ccc(NS(=O)(=O)c2ccccc2)cc1)c1ccccc1Cl,nt,nt,nt,-0.9%,-10.9%
O=C(N/N=C/c1ccc([N+](=O)[O-])o1)c1cn(-c2ccccc2)nc1-c1ccccc1,-2.6%,?,?,18.3%,-1.7%
CC(c1ccccc1)N(CCC(c1ccccc1)C1CCOC(C)(C)C1)C(=O)c1ccco1 (stereo unspecified),-12.0%,11.7µM*,-4.9%,-7.7%,nt
CN1CCN(Cn2cc(/C=C/C(=O)c3ccccc3)c3ccccc32)CC1,-102.3%,178.6%,nt,-29.3%,?
COc1ccc(Cn2nnnc2CN2CCc3ccccc32)cc1,-9.0%,-18.3%,nt,-2.2%,10.2%
NS(=O)(=O)c1ccc(NS(=O)(=O)c2ccc(NC(=O)C3CC3)cc2)cc1,12.8%,?,148.4%,-2.7%,2.5%
C/C(=N\NC(=O)c1ccccc1N)c1ccc(NC(=O)Cc2ccccc2)cc1,-0.7%,9.28µM*,-17.9%,13.0%,3.6%
CCOc1cccc(NC(=O)C2CC(=O)N(C)C(=Nc3cccc(F)c3)S2)c1 (stereo unspecified),-77.0%,?,?,-7.4%,-4.8%
O=C(NCc1cccnc1)c1csc([C@@H]2O[C@H](CO)[C@H](O)[C@H](O)[C@H]2O)n1,nt,nt,nt,nt,3.0%
CCn1cc(CNC(=O)c2ccc(Cl)c([N+](=O)[O-])c2)c(C)n1,3.2%,-25.9%,14.7µM*,?,-9.9%
O=C1C=C(c2cccc(Cl)c2O)C[C@@H](c2ccc3c(c2)OCO3)C1,nt,11.7µM*,?,2.2%,-4.4%
CCCc1nc2ccc(Br)cn2c1Cc1cccc(Cl)c1,nt,nt,nt,nt,-15.1%
COc1cc2c(cc1O)CCC1C2CC[C@]2(C)[C@@H](O)CC[C@@H]12 (stereo partly specified),-32.6%,nt,nt,nt,nt
C#CCOCCOCCOCCNc1nc(N2CCOCC2)nc(N2CCN(C(=O)CCCCCCCCCCNC(=O)[C@@H]([C@H](C)O)n3cc(C)nn3)CC2)n1,nt,?,?,2.1%,7.8%
CCN(C(=O)COC(=O)COc1ccc(Cl)c(C)c1)C1CCS(=O)(=O)C1 (stereo unspecified),nt,?,5.1%,1.7%,-0.9%
CN(C(=O)CSc1nc(O)cc(=O)n1-c1ccccc1F)c1ccccc1,19.6%,?,-3.6%,-1.3%,5.2%
CC(C)Cn1c(SCC(=O)c2ccc(Cl)s2)nnc1-c1ccco1,-51.7%,nt,11.7µM*,-8.0%,-3.3%
CCOC(=O)CSc1ncnc2c1cnn2-c1ccccc1,-13.4%,12.0%,13.7%,-5.5%,-8.0%
COc1cc(C(=O)NNC(=O)c2cccn2C)cc(OC)c1OC,nt,25.9%,-9.9%,2.5%,3.8%
CCOC(=O)c1c(NCc2ccccc2)n[nH]c1C,-14.5%,18.0%,5.5%,7.5%,3.4%
SMILES,NS1 function inh,Pf growth 48h,Pf growth 96h,SARS PLP yeast,RE007 growth inh
COc1ccccc1NC(=S)NC1CCC(CC2CCC(NC(=S)Nc3ccccc3OC)CC2)CC1 (stereo unspecified),?,11.7µM*,8.28µM*,-3.0%,4.2%
Cc1ccc(S(=O)(=O)Nc2cc(C(=O)NCCN3CCCC3)ccc2N2CCCCC2)cc1,6.1%,11.7µM*,nt,7.9%,-2.2%
CC(=O)NC1=NN(C(C)=O)C(C)(c2cccs2)S1 (stereo unspecified),3.8%,28.1%,10.4µM*,13.4%,43.7%
COC(=O)c1[nH]c2ccccc2c1NC(=O)CN1CCCCCC1,4.5%,nt,?,7.6%,19.6%
Cc1ccc(N(CC(=O)NCC2CCCO2)C(=O)Cn2nnc(-c3cccs3)n2)cc1 (stereo unspecified),1.9%,-19.5%,?,0.5%,?
O=C(CN1C(=O)NC2(CCCC2)C1=O)Nc1cccc(-c2nnc3n2CCCCC3)c1,-1.8%,-5.7%,7.38µM*,1.4%,-6.4%
Oc1c(C(O)(c2ccccc2)c2ccc3ccccc3c2O)ccc2ccccc12,-7.8%,nt,nt,nt,nt
COc1ccc(N2C(=O)N3[C@H](c4ccc(Cl)cc4)[C@@H]4C(=O)N(C5CCCCC5)C(=O)[C@@H]4[C@]3(C)C2=O)cc1,?,?,2.33µM*,7.0%,1.3%
